In ChEMBL document CHEMBL3433997, “St. Jude Leishmania screening dataset” (2016):

The molecules below were run against Hexose transporter 1 (Plasmodium falciparum) (UniProt O97467) (assay: ST_JUDE_LEISH: Cytotoxicity at 2uM final concentration against transgenic Leishmania Mexicana promastigotes LmPfHT that are glucose transport deficient and complemented with the Plasmodium falciparum hexose transporter. Activity is measured by DNA content using SYBR green in vitro).
Format: functional

Row | Structure (SMILES) | inhibition [%]
1 | Cc1cc(NC2CCN(Cc3ccccc3)CC2)nc(NCCCCc2ccccc2)n1 | 17.5
2 | Cc1nc2ccccc2n1C1CC2CCC(C1)N2CCC1(c2ccccc2)CCN(C(=O)Nc2ccc(C(F)(F)F)cc2)CC1 (stereo not given) | 4.07
3 | O=c1cc(NCCCNCc2cccc(SC(F)(F)F)c2)[nH]c2ccccc12 | 3.61
4 | Oc1cc(NCCCNC2CCc3c(Cl)cc(Cl)cc32)nc2ccccc12 (stereo not given) | 0.11
5 | O=S(=O)(Nc1cccc(CCN2CCC(N3CCCCC3)CC2)c1)c1ccc(Oc2ccccc2)cc1 | 4.71
6 | COc1cc(F)c2ncc(Cl)c([C@@H](O)CN3CCC(NCc4ccc5c(n4)NC(=O)CO5)CC3)c2c1 | 3.3
7 | Cc1cc(Nc2ccc(C(C)(C)C)cc2)c2[nH]ncc2n1 | 26.2
8 | CC(C)(C)c1ccc(CN2CCC(CNC(=O)c3cc(-c4cccc(C(F)(F)F)c4)cs3)C2)cc1 (stereo not given) | -0.44
9 | COc1ccc2cc(C(c3nnnn3CC3CCCO3)N3CCc4ccccc43)c(=O)[nH]c2c1 (stereo not given) | 3.26
10 | CCOc1ccc2c(=NN=Cc3cc(OC)c(OC)cc3OC)cc(C)[nH]c2c1 | 2.65
11 | COc1ccc(NC(=O)CCNc2cc(C)nc(NCc3ccccc3C)n2)cc1 | 5.4
12 | Nc1ccc2[nH]cc(C3CCN(CCC4CCN(C(=O)/C=C/c5ccc(Cl)c(Cl)c5)CC4)CC3)c2n1 | -0.31
13 | c1ccc2c(NCCCCCCCNc3ccnc4ccccc34)ccnc2c1 | 13.3
14 | Cc1ccc2ncc(Cl)c(CCN3CCC(NCc4ccc5c(n4)NC(=O)CS5)CC3)c2n1 | 4.54
15 | O=S(=O)(NCCN1CCCC1)c1ccc(-c2ccc(CNCc3ccccc3)cc2)cc1F | 3.01
16 | CSC1=NC(=Nc2ccccc2C)C2(CCC(C(C)(C)C)CC2)N1c1ccccc1Cl (stereo not given) | -3.95
17 | CCc1ccc(NC(=O)c2ccc(CN3CCCN(CC4CCCCC4)CC3)cc2)cc1 | 10.3
18 | O=C(NCCCCN1CCC(c2ccc3c(c2OCc2ccncc2)CCCC3)CC1)c1ccc(-c2ccc(C(F)(F)F)cc2)cc1 | 1.48
19 | O=C(Nc1cccc(CN2CCCN(Cc3ccc(O)cc3)CC2)c1)c1cc2ccccc2s1 | 1.71
20 | COc1ccccc1CCNc1nc(C)cc(N[C@@H](CC(C)C)C(=O)NCc2cccs2)n1 | 5.41

Row | Structure (SMILES) | inhibition [%]
21 | COc1cc(Cc2cnc(N)nc2N)cc(OC)c1OCCCCC(=O)O | 0.53
22 | O=C(Nc1cccc(-c2ccc(NCCCN3CCCC3)nc2)c1)c1ccccc1 | 6.59
23 | Cc1cccc2nc(-c3ccc(-c4ccc(NC(=O)C(C)CN(C)C)cc4)cc3)[nH]c12 (stereo not given) | 9.44
24 | C=CCn1c(=N)c(C(=O)NC2CCCCC2)cc2c(=O)n3cccc(C)c3nc21 | 15.2
25 | CCC(=O)c1c(C)n(-c2ncnc3c2nc(C)n3-c2ccc(C)cc2C)c2ccccc12 | 1.9
26 | COc1cc(C(=O)Nc2cccc(-c3cn4ccc(C)cc4n3)c2)cc(OC)c1OC | 8.22
27 | COc1ccc(-n2c(=O)c3c(n4c(SC(C)C)nnc24)-c2ccccc2CC32CCCCC2)cc1 | 1.21
28 | Cc1cccc(/C=C/C(=O)NC2CCC(N3CCC(c4ccccc4C)CC3)CC2)c1 (stereo not given) | -2.79
29 | CC(=O)Nc1nc(C(=O)Nc2ccc(-c3cccc(-c4nc5cccc(C)c5[nH]4)c3)cc2)cs1 | 9.26
30 | CCCCCN1CCCC(NS(=O)(=O)c2ccc(C(=O)Nc3cccc(C(F)(F)F)c3)cc2)C1 (stereo not given) | 2.32
31 | CN1CCCc2ccc(NC(=O)Nc3ccc(Cl)c(Cl)c3)cc2C1 | -0.84
32 | COCCNCc1ccc(-c2ccc(CNC3CCN(Cc4ccccc4)CC3)cc2)cc1 | 2.82
33 | COC(=O)c1cccc(CNCc2cccc(-c3cccc(-c4nc5cc(C(F)(F)F)ccc5[nH]4)c3)c2)c1 | -2.35
34 | C=CCc1cc(C2CCN(CCCCNC(=O)c3ccc(-c4ccc(C#N)cc4)cc3)CC2)c(OCC(N)=O)c2c1CCCC2 | 2.67
35 | Cc1ccc(CNC(=O)c2cc3c(=O)n4ccccc4nc3n(CCCN3CCOCC3)c2=N)cc1 | 6.83
36 | O=C(/C=C/c1ccc(Cl)c(Cl)c1)NCCCCCN1CCCN(C(=O)Nc2ccc(Cl)c(C(F)(F)F)c2)CC1 | -0.33
37 | O=c1ccc2ccc(F)c3c2n1CC3CN1CCC(NCc2cccc(-c3ccccc3F)c2)CC1 (stereo not given) | 22.3
38 | CC(Cc1ccc(C(=O)N2CCN(C(=O)c3ccc(CC(C)NCCc4cccc(Cl)c4)cc3)CC2)cc1)NCCc1cccc(Cl)c1 (stereo not given) | 3.6
39 | COc1cc(C(=O)NCc2nn(CCN3CCC(N4CCCC4)CC3)cc2-c2ccc(Cl)c(Cl)c2)cc(OC)c1OC | 3.08
40 | COc1cccc(NC(=O)N2CCOC(CCN3CCC4(CCc5ccccc54)CC3)(c3ccc(Cl)c(Cl)c3)C2)c1 (stereo not given) | 8

Each molecule was assayed against Glucose transporter (Leishmania mexicana) (UniProt O61059) (assay: ST_JUDE_LEISH: Cytotoxicity at 2uM final concentration against transgenic Leishmania Mexicana promastigotes LmGT2 that are glucose transport deficient and complemented with the L. Mexicana glucose transporter 2. Activity is measured by DNA content using SYBR green in vitro).
Format: functional

Row | Structure (SMILES) | inhibition [%]
41 | Cc1cc(NC2CCN(Cc3ccccc3)CC2)nc(NCCCCc2ccccc2)n1 | 4.87
42 | Cc1nc2ccccc2n1C1CC2CCC(C1)N2CCC1(c2ccccc2)CCN(C(=O)Nc2ccc(C(F)(F)F)cc2)CC1 (stereo not given) | 1.78
43 | O=c1cc(NCCCNCc2cccc(SC(F)(F)F)c2)[nH]c2ccccc12 | 3.15
44 | Oc1cc(NCCCNC2CCc3c(Cl)cc(Cl)cc32)nc2ccccc12 (stereo not given) | 3.08
45 | O=S(=O)(Nc1cccc(CCN2CCC(N3CCCCC3)CC2)c1)c1ccc(Oc2ccccc2)cc1 | 2.69
46 | COc1cc(F)c2ncc(Cl)c([C@@H](O)CN3CCC(NCc4ccc5c(n4)NC(=O)CO5)CC3)c2c1 | 2.71
47 | Cc1cc(Nc2ccc(C(C)(C)C)cc2)c2[nH]ncc2n1 | 4.28
48 | CC(C)(C)c1ccc(CN2CCC(CNC(=O)c3cc(-c4cccc(C(F)(F)F)c4)cs3)C2)cc1 (stereo not given) | -5.97
49 | COc1ccc2cc(C(c3nnnn3CC3CCCO3)N3CCc4ccccc43)c(=O)[nH]c2c1 (stereo not given) | 2.23
50 | CCOc1ccc2c(=NN=Cc3cc(OC)c(OC)cc3OC)cc(C)[nH]c2c1 | -1.87
51 | COc1ccc(NC(=O)CCNc2cc(C)nc(NCc3ccccc3C)n2)cc1 | 3.93
52 | Nc1ccc2[nH]cc(C3CCN(CCC4CCN(C(=O)/C=C/c5ccc(Cl)c(Cl)c5)CC4)CC3)c2n1 | -0.02
53 | c1ccc2c(NCCCCCCCNc3ccnc4ccccc34)ccnc2c1 | 12.9
54 | Cc1ccc2ncc(Cl)c(CCN3CCC(NCc4ccc5c(n4)NC(=O)CS5)CC3)c2n1 | 2.85
55 | O=S(=O)(NCCN1CCCC1)c1ccc(-c2ccc(CNCc3ccccc3)cc2)cc1F | 0.32
56 | CSC1=NC(=Nc2ccccc2C)C2(CCC(C(C)(C)C)CC2)N1c1ccccc1Cl (stereo not given) | -2.88
57 | CCc1ccc(NC(=O)c2ccc(CN3CCCN(CC4CCCCC4)CC3)cc2)cc1 | 7.64
58 | O=C(NCCCCN1CCC(c2ccc3c(c2OCc2ccncc2)CCCC3)CC1)c1ccc(-c2ccc(C(F)(F)F)cc2)cc1 | 0.42
59 | O=C(Nc1cccc(CN2CCCN(Cc3ccc(O)cc3)CC2)c1)c1cc2ccccc2s1 | -2.92
60 | COc1ccccc1CCNc1nc(C)cc(N[C@@H](CC(C)C)C(=O)NCc2cccs2)n1 | 4.04

Row | Structure (SMILES) | inhibition [%]
61 | COc1cc(Cc2cnc(N)nc2N)cc(OC)c1OCCCCC(=O)O | 0.75
62 | O=C(Nc1cccc(-c2ccc(NCCCN3CCCC3)nc2)c1)c1ccccc1 | 0.77
63 | Cc1cccc2nc(-c3ccc(-c4ccc(NC(=O)C(C)CN(C)C)cc4)cc3)[nH]c12 (stereo not given) | 5.39
64 | C=CCn1c(=N)c(C(=O)NC2CCCCC2)cc2c(=O)n3cccc(C)c3nc21 | 4.5
65 | CCC(=O)c1c(C)n(-c2ncnc3c2nc(C)n3-c2ccc(C)cc2C)c2ccccc12 | 3.62
66 | COc1cc(C(=O)Nc2cccc(-c3cn4ccc(C)cc4n3)c2)cc(OC)c1OC | 6.63
67 | COc1ccc(-n2c(=O)c3c(n4c(SC(C)C)nnc24)-c2ccccc2CC32CCCCC2)cc1 | 0.1
68 | Cc1cccc(/C=C/C(=O)NC2CCC(N3CCC(c4ccccc4C)CC3)CC2)c1 (stereo not given) | -0.99
69 | CC(=O)Nc1nc(C(=O)Nc2ccc(-c3cccc(-c4nc5cccc(C)c5[nH]4)c3)cc2)cs1 | 5.38
70 | CCCCCN1CCCC(NS(=O)(=O)c2ccc(C(=O)Nc3cccc(C(F)(F)F)c3)cc2)C1 (stereo not given) | 0.39
71 | CN1CCCc2ccc(NC(=O)Nc3ccc(Cl)c(Cl)c3)cc2C1 | -1.33
72 | COCCNCc1ccc(-c2ccc(CNC3CCN(Cc4ccccc4)CC3)cc2)cc1 | 5.2
73 | COC(=O)c1cccc(CNCc2cccc(-c3cccc(-c4nc5cc(C(F)(F)F)ccc5[nH]4)c3)c2)c1 | -2.5
74 | C=CCc1cc(C2CCN(CCCCNC(=O)c3ccc(-c4ccc(C#N)cc4)cc3)CC2)c(OCC(N)=O)c2c1CCCC2 | 3.22
75 | Cc1ccc(CNC(=O)c2cc3c(=O)n4ccccc4nc3n(CCCN3CCOCC3)c2=N)cc1 | 7.61
76 | O=C(/C=C/c1ccc(Cl)c(Cl)c1)NCCCCCN1CCCN(C(=O)Nc2ccc(Cl)c(C(F)(F)F)c2)CC1 | -2.37
77 | O=c1ccc2ccc(F)c3c2n1CC3CN1CCC(NCc2cccc(-c3ccccc3F)c2)CC1 (stereo not given) | 11.4
78 | CC(Cc1ccc(C(=O)N2CCN(C(=O)c3ccc(CC(C)NCCc4cccc(Cl)c4)cc3)CC2)cc1)NCCc1cccc(Cl)c1 (stereo not given) | 5.54
79 | COc1cc(C(=O)NCc2nn(CCN3CCC(N4CCCC4)CC3)cc2-c2ccc(Cl)c(Cl)c2)cc(OC)c1OC | 3.75
80 | COc1cccc(NC(=O)N2CCOC(CCN3CCC4(CCc5ccccc54)CC3)(c3ccc(Cl)c(Cl)c3)C2)c1 (stereo not given) | 1.65
